Results taken from PubChem BioAssay (Tox21).
Results filed as inconclusive are left out. A call without a number means that no potency is given here. The source made the active and inactive calls. Calls come from the whole dose curve; as a rule, active = well fitted cell-killing curve with a large enough effect in the repeat runs (not every such curve was filed as active); inconclusive = weak or mixed curves, or effect the other way; inactive = no such curve, though single readings can be large or run the other way.

Assay: qHTS assay to identify small molecule antagonists of the estrogen related receptor signaling pathway with the pleiotropic PPARgamma coactivator (PGC) from Tox21 10K library - cell viability counter screen (AID 1224840); note: nearly all actives have a fitted effect of over 40% in size
Conditions: PGC/ERR reporter cells viability, CellTiter-Fluor, 17.5 h; series mostly up to 92.4 µM
Excerpt: National Center for Advancing Translational Sciences [NCATS]
NIH Chemical Genomics Center [NCGC]
U.S. Environmental Protection Agency [EPA]
National Institutes of Environmental Health Sciences [NIEHS]
National Toxicology Program [NTP]
U.S. Food and Drug Administration [FDA]
Estrogen related receptors (ERRs), the first orphan nuclear receptors discovered, play an important role in the control of cellular energy metabolism. ERRs are required for high-energy production in response to the environmental challenges. The pleiotropic PPARgamma coactivator (PGC) is a major partner of ERR and a key regulator in energy homeostasis. Together they have been implicated in the etiology of metabolic disorders such as Type 2 diabetes and metabolic syndrome. ERR-alpha was also identified as an adverse marker for breast cancer progression; ERR-alpha-positive tumors have a poor prognosis. To screen and to identify environmental compounds that perturb the ERR and PGC/ERR signaling pathways could provide valuable information for potential therapeutic or preventive measures in the treatment of metabolic disease. To differentiate true PGC/ERR antagonists or agonist from cytotoxic substances, the assay is multiplexed with cell viability assay.
Tox21 Assay Protocol Summary:
The PGC/ERR cells were dispensed at 2,000 cells/5 ul/well in 1536-well white plates using a Multidrop dispenser. After the assay plates were incubated at a 37 C/5% CO2 incubator for 6 hours, 23 nL of compounds dissolved in DMSO, positive and negative controls or DMSO only was transferred to the assay plate by a pin tool. The plates were incubated at 37 C for 17.5 hours. 1 ul/well of CellTiter-Fluor reagent was added into the assay plates using a Flying Reagent Dispenser. After 30-minute incubation at 37 C/5% CO2, the fluorescence intensity in the plates was measured using a ViewLux plate reader.
Potency is the fitted concentration of half-maximal effect.

SMILES	Potency	viability change, negative = cytotoxic
CC1=CCC(C(C)C)C=C1 (stereo not given)	inactive	–
c1ccc(OCc2ccc(CCCN3CCOCC3)cc2)cc1	inactive	–
CC[C@H](C)[C@H](N)C(=O)O	inactive	–
CCN(CCO)CCCC(C)Nc1ccnc2cc(Cl)ccc12 (stereo not given)	–	1.55% [at 8.39 µM] (inactive)
CCCCCC(CO)CCC (stereo not given)	inactive	–
N[C@H]1C(O)O[C@H](CO)[C@H](O)[C@@H]1O (stereo not given in full)	inactive	–
CC1CCc2cc(F)cc3c(=O)c(C(=O)O)cn1c23 (stereo not given)	inactive	–
CCN(CC)C(C)CN1c2ccccc2Sc2ccccc21 (stereo not given)	inactive	–
CCCCCCCCCCCCC(=O)O	inactive	–
Cn1c(N)nc2nc[nH]c2c1=O	inactive	–
CN1CCC(OC(c2ccccc2)c2ccccc2)CC1	inactive	–
N#CCCNCCC#N	inactive	–
CCCCCCCCCCCCCCCBr	inactive	–
CC(Cc1cccc(C(F)(F)F)c1)NCCOC(=O)c1ccccc1 (stereo not given)	inactive	–
CC(C)=CCCC(C)CC=O (stereo not given)	inactive	–
O=C(O)Cc1sc(-c2ccccc2)nc1-c1ccc(Cl)cc1	inactive	–
Cn1c(NCCN(CCO)CCCc2ccc([N+](=O)[O-])cc2)cc(=O)n(C)c1=O	inactive	–
C=CC(=O)OCC(C)OCC(C)OCC(C)OC(=O)C=C (stereo not given)	54.5 µM (active)	–
CCCC(C)C	inactive	–
CC(=O)[C@@]1(O)CC[C@H]2[C@@H]3C[C@H](C)C4=CC(=O)CC[C@]4(C)[C@H]3CC[C@@]21C	inactive	–

SMILES	Potency	viability change, negative = cytotoxic
CCCCOCCOCCOCCOCCO	inactive	–
CC1(C)[C@H]2CC[C@]1(C)[C@H](O)C2	inactive	–
Cc1occc1S	inactive	–
N#CCc1cccc(C(F)(F)F)c1	inactive	–
CN(C)C/C=C(/c1ccc(Br)cc1)c1cccnc1	inactive	–
Cc1cc(NC(=O)C(=O)O)cc(C)c1Oc1ccc(O)c2c1CCC2	inactive	–
COC(=O)C(C)=O	inactive	–
N#Cc1c(F)cccc1F	inactive	–
CC(C)CCCC(C)CCO (stereo not given)	inactive	–
CC(=O)CC(=O)c1ccccc1	inactive	–
CC/C(=C\C(=N/O)C(N)=O)C(C)[N+](=O)[O-] (stereo not given)	inactive	–
CC(C)(C)c1ccc(S)cc1	inactive	–
S=C(S)NCCNC(=S)S	inactive	–
CCCCOc1cc(C(=O)OCCN(CC)CC)ccc1N	inactive	–
CC(=O)Nc1ccc(/C=N/NC(N)=S)cc1	inactive	–
O=C(Cl)c1c(Cl)cccc1Cl	inactive	–
CCCC(=O)OCC	inactive	–
CCCCCCCCCO	inactive	–
CCN(CC)CCOC(=O)C1(c2ccccc2)CCCC1	inactive	–
CN(C)CCCNCCCN	inactive	–
